Growth data for 4 molecules are collected here from PubChem BioAssay (NCI).

Some test systems named below: SK-MEL-2 melanoma; EKVX NSCLC; SN12C renal; UO-31 renal; ACHN renal; A498 renal; CCRF-CEM leukemia; MOLT-4 leukemia; SR leukemia; RPMI-8226 leukemia; OVCAR-8 ovarian; OVCAR-5 ovarian; OVCAR-4 ovarian; SK-OV-3 ovarian; IGROV1 ovarian; OVCAR-3 ovarian; HS 578T breast; NCI/ADR-RES ovarian.
Common to all, as to experiment: NCI-60 one-dose screen, 48 h (100 = growth as untreated, 0 = no growth, -100 = all killed)
Common to all, as to settings: 10 µM unless noted

About 83,000 compounds went through this panel and 20% of them were active in at least one assay; those are over-represented in the sample as a whole.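 Method: cells in 96-well plates; compound added at one concentration; 48 h incubation; percent growth measured; values under 10 scored active.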 Unmarked numbers belong to inactive results. Activity calls are given as the source filed them.

Consider `COc1ccc(C(=O)NC(=O)Nc2ccc3c(c2)NC(=O)/C3=C\c2[nH]c(C)c(C(=O)O)c2C)c(F)c1`, for which the growth in the experiment on SK-MEL-2 melanoma is 55.3%; in the experiment on EKVX NSCLC, 94.4%; in the experiment with SN12C renal, 57.9%; with UO-31 renal, 88.4%; in the experiment on ACHN renal it was 55.2%; in the experiment on A498 renal, 64.8%. Also, the growth with CCRF-CEM leukemia is 84.3%; in the experiment on MOLT-4 leukemia, 86.2%; in the experiment with SR leukemia, 58.2%; in the experiment with RPMI-8226 leukemia it was 6.29% (active); with OVCAR-8 ovarian, 56.4%; with OVCAR-5 ovarian, 98.8%. For the same molecule, the growth was 12% in the experiment on OVCAR-4 ovarian; 74.1% with SK-OV-3 ovarian; 46.8% with IGROV1 ovarian; 5.25% (active) in the experiment with OVCAR-3 ovarian; 49.4% in the experiment on HS 578T breast; 74.1% with NCI/ADR-RES ovarian.

Turning to `CCCCCCCC(=O)SCC/C=C/[C@@H]1CC(=O)NCc2nc(cs2)C2=N[C@@](C)(CS2)C(=O)N[C@@H](C(C)C)C(=O)N1`, the growth with SK-MEL-2 melanoma was -34.7% (active); in the experiment with EKVX NSCLC it was 32.8%; in the experiment on SN12C renal, 35.5%; in the experiment with UO-31 renal it was 18.9%; in the experiment with ACHN renal it was 7.25% (active); with A498 renal it was -50.3% (active). Also, the growth is 21.3% in the experiment on CCRF-CEM leukemia; 9.36% (active) in the experiment with MOLT-4 leukemia; 6.51% (active) with SR leukemia; -6.34% (active) with RPMI-8226 leukemia; 5.08% (active) with OVCAR-8 ovarian; 22.5% with OVCAR-5 ovarian. The growth with OVCAR-4 ovarian was 31%; with SK-OV-3 ovarian it was -4.42% (active); in the experiment on IGROV1 ovarian it was 0.908% (active); with OVCAR-3 ovarian it was -7.56% (active); in the experiment with HS 578T breast, 11.5%; in the experiment with NCI/ADR-RES ovarian, 84.5%.

Consider `CSc1nc(N)nc2c1ncn2C`, for which the growth with SK-MEL-2 melanoma is 92.3%; in the experiment on EKVX NSCLC it was 94.2%; with SN12C renal, 97.6%; with UO-31 renal it was 94.6%; with ACHN renal, 106%; in the experiment with A498 renal, 119%. In addition, the growth is 98.3% in the experiment with CCRF-CEM leukemia; 87.6% with MOLT-4 leukemia; 91.7% in the experiment on SR leukemia; 96.4% in the experiment on RPMI-8226 leukemia; 106% in the experiment with OVCAR-8 ovarian; 100% with OVCAR-5 ovarian. The growth in the experiment with OVCAR-4 ovarian was 103%; in the experiment on SK-OV-3 ovarian, 90.4%; with IGROV1 ovarian it was 106%; in the experiment on OVCAR-3 ovarian it was 100%; with HS 578T breast it was 106%; in the experiment with NCI/ADR-RES ovarian it was 98.8%.

Consider `CC(C)(C)OC(=O)NCc1cccc(N=C=S)c1`, for which the growth with SK-MEL-2 melanoma is 41.9%; with EKVX NSCLC, 71.6%; in the experiment with SN12C renal, 69.6%; with UO-31 renal, 49.2%; in the experiment with ACHN renal, 61.5%; with A498 renal it was -11.6% (active). The growth in the experiment on CCRF-CEM leukemia was 3.13% (active); in the experiment with MOLT-4 leukemia, -24.6% (active); in the experiment on SR leukemia it was -4.27% (active); in the experiment with RPMI-8226 leukemia, -38.9% (active); with OVCAR-8 ovarian it was 64.4%; with OVCAR-5 ovarian, 65.2%. The growth with OVCAR-4 ovarian is 57.1%; in the experiment with SK-OV-3 ovarian it was 88.2%; in the experiment on IGROV1 ovarian it was 43.1%; in the experiment with OVCAR-3 ovarian, 60.1%; with HS 578T breast, 66.1%; in the experiment on NCI/ADR-RES ovarian, 71.3%.
